For some of these results: Potency and affinity values are given separately.
Tests used:
Design in all cases: scale not given: direction of the effect not stated beside the values
[1] = target: Protein translocase subunit SecA (Escherichia coli (strain K12)) (UniProt P10408); experiment: Assay to Identify E. coli SecA ATPase Inhibitors; type: functional; conditions: 30 µM
[2] = target: T1, Ubiquitin-activating enzyme e1, putative (Leishmania donovani (strain BPK282A1)) (UniProt E9BSI1); experiment: Leishmania donovani Ubiquitin Activating Enzyme (LdE1); type: functional; conditions: 30 µM
T1 sequence (whole entry): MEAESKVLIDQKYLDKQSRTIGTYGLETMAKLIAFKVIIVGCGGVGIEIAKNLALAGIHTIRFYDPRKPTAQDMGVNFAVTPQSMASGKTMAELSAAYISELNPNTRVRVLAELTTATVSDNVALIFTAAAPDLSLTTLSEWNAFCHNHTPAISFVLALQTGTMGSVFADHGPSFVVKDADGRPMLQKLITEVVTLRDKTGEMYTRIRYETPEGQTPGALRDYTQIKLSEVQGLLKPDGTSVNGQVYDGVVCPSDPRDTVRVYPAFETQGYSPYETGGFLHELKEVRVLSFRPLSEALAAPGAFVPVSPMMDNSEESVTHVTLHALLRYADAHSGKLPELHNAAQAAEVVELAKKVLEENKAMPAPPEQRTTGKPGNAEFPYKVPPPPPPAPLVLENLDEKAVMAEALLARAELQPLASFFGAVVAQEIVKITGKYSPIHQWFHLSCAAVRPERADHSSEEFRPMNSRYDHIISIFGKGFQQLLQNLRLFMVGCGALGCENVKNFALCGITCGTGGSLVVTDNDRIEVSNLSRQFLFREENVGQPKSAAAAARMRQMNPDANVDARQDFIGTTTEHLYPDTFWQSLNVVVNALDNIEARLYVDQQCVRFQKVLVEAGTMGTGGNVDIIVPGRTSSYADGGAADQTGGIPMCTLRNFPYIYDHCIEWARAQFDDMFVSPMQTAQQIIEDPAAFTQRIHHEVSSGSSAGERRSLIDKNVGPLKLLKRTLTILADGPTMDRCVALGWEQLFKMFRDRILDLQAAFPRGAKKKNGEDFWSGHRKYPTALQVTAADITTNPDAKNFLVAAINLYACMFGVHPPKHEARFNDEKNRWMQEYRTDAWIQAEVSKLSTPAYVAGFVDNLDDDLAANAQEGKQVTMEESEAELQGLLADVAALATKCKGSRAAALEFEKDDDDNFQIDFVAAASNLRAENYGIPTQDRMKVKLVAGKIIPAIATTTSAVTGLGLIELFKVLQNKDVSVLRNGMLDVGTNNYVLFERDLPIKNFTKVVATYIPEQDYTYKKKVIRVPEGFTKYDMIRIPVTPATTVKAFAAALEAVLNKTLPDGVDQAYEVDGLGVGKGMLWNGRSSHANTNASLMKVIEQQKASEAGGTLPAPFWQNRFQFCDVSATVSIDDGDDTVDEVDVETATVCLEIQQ

[3] = target: AMP-activated protein kinase, AMPK (Homo sapiens) (UniProt P54646+O43741+P54619+Q9UGJ0+Q9Y478+Q13131+Q9UGI9); experiment: AMP-dependent Kinase enzyme assay. An in vitro enzyme assay that detects ADP turnover that is directly proportional to AMPK activity. This uses naive AMPK that is activated during the assay with MK-8722; type: functional; conditions: 30 µM
[4] = target: Sialic acid-binding Ig-like lectin 9 (Homo sapiens) (UniProt Q9Y336); experiment: Hs-Siglec9 ALPHAscreen SOP 20170721; conditions: 10 µM
Trypanosoma cruzi = experiment: Trypanosoma cruzi phosphomannomutase and mannose-1-phosphate guanylyltransferase assay; type: functional; conditions: 10 µM
[5] = target: T2, Arginase-2, mitochondrial (Homo sapiens) (UniProt P78540); experiment: in vitro enzyme assay to detect the production of urea directly proportional to the activity of Arginase II; type: functional; conditions: 33.3 µM; note: in the data most compounds retested in dose-response had high values
T2 sequence (whole entry): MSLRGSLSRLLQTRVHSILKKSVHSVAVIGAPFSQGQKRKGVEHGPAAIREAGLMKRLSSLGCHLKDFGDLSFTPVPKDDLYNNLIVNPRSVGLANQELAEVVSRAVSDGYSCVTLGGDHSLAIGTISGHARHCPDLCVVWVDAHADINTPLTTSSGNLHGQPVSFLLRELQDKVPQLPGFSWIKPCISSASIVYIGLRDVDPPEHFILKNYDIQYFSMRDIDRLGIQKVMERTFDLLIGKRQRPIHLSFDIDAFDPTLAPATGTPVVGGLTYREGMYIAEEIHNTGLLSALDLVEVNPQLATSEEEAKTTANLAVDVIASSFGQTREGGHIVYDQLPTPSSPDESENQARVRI

[6] = target: T3, Proteasome subunit beta (Trypanosoma cruzi) (UniProt O96673); experiment: Trypanosoma cruzi proteasome chymotrypsin-like activity (TcProtChymo) assay.; note: in the data most compounds retested in dose-response had high values; type: functional; conditions: 9.37 µM
T3 sequence (whole entry): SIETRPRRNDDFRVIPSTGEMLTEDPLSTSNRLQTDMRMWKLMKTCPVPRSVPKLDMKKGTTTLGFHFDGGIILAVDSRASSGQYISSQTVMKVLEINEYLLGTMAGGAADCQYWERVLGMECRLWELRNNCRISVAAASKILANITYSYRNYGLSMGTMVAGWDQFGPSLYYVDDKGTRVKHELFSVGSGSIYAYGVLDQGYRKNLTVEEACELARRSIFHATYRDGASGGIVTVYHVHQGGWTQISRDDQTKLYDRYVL

Homo sapiens = organism: Homo sapiens; experiment: To identify inhibition of the IFN signalling (Jak-Stat) pathway via expression of an eGFP reporter gene under the control of an IFN-stimulated response element (ISRE) containing MxA promoter.; type: functional; conditions: 30 µM
[7] = target: T4, Tyrosyl-tRNA synthetase, putative (Trypanosoma cruzi (strain CL Brener)) (UniProt Q4DSP6); experiment: Trypanosoma cruzi tyrosyl tRNA synthetase (TcYRS) _High Tyrosine SOP; type: functional; conditions: 30 µM; note: in the data most compounds retested in dose-response had high values
T4 sequence (whole entry): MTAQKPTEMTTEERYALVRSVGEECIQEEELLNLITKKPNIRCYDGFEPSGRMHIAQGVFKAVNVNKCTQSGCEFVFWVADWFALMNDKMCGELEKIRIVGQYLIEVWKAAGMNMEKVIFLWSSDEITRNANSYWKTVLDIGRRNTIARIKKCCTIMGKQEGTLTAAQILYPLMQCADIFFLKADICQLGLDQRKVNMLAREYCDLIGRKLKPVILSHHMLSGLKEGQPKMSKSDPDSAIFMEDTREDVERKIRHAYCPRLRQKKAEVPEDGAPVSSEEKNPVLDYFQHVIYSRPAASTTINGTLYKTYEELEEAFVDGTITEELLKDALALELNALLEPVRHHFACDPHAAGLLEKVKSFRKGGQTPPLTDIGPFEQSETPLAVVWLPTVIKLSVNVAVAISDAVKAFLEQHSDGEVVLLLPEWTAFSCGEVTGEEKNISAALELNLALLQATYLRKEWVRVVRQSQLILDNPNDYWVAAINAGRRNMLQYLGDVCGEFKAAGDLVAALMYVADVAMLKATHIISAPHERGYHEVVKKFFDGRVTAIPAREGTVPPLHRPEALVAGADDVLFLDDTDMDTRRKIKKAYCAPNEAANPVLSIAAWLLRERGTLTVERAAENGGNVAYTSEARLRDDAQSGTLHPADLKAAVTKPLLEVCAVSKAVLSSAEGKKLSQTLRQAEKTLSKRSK

[8] = target: T4, Tyrosyl-tRNA synthetase, putative (Trypanosoma cruzi (strain CL Brener)); experiment: Trypanosoma cruzi tyrosyl tRNA synthetase (TcYRS) SOP; type: functional; conditions: 30 µM
[9] = target: Chromo domain-containing protein 1 (Saccharomyces cerevisiae (strain ATCC 204508 / S288c) (Baker's yeast)) (UniProt P32657); experiment: ScCHD-1 Enzyme Inhibition Assay; type: functional; conditions: 30 µM; note: in the data most compounds retested in dose-response had high values
Chain of Chromo domain-containing protein 1 (Saccharomyces cerevisiae (strain ATCC 204508 / S288c) (Baker's yeast)) (P32657 whole entry, the tested form may be a part): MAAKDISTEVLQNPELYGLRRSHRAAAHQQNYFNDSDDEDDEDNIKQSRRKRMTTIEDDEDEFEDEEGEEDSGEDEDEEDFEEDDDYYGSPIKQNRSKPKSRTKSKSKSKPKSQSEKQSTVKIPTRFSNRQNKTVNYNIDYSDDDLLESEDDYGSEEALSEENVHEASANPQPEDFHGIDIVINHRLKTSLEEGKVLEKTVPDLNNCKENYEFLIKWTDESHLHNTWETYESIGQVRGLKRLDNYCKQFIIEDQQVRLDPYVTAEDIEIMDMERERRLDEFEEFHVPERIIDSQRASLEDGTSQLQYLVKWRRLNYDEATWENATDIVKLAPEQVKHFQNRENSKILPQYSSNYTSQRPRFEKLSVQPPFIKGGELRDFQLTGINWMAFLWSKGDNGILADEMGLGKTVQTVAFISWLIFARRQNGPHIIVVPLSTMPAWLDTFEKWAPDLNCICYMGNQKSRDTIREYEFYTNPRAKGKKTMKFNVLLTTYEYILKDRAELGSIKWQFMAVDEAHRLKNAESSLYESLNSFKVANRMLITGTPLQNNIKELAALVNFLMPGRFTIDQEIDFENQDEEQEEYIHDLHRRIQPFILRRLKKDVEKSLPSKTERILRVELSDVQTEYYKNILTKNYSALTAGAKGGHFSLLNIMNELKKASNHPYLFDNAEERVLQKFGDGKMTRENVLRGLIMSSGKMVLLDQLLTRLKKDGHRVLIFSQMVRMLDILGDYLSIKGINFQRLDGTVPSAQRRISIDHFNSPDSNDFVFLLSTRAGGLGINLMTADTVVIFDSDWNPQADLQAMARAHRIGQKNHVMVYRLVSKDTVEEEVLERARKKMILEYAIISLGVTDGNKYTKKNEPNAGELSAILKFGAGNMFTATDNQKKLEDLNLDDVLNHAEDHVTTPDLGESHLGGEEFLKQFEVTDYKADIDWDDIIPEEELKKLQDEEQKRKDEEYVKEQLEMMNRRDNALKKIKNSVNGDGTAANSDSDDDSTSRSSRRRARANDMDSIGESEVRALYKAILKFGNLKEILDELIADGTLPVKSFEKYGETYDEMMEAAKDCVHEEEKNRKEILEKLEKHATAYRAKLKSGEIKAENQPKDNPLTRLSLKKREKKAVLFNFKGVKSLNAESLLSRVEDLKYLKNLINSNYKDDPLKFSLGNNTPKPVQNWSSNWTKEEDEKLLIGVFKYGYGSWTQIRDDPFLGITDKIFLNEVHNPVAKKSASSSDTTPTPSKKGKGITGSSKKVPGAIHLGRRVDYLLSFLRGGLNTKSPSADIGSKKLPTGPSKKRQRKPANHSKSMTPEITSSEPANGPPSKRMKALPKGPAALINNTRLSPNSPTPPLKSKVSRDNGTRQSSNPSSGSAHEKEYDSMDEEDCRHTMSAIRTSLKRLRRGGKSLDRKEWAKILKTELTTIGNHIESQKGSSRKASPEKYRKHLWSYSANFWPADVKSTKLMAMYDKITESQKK

Chain of Protein translocase subunit SecA (Escherichia coli (strain K12)) (P10408 whole entry): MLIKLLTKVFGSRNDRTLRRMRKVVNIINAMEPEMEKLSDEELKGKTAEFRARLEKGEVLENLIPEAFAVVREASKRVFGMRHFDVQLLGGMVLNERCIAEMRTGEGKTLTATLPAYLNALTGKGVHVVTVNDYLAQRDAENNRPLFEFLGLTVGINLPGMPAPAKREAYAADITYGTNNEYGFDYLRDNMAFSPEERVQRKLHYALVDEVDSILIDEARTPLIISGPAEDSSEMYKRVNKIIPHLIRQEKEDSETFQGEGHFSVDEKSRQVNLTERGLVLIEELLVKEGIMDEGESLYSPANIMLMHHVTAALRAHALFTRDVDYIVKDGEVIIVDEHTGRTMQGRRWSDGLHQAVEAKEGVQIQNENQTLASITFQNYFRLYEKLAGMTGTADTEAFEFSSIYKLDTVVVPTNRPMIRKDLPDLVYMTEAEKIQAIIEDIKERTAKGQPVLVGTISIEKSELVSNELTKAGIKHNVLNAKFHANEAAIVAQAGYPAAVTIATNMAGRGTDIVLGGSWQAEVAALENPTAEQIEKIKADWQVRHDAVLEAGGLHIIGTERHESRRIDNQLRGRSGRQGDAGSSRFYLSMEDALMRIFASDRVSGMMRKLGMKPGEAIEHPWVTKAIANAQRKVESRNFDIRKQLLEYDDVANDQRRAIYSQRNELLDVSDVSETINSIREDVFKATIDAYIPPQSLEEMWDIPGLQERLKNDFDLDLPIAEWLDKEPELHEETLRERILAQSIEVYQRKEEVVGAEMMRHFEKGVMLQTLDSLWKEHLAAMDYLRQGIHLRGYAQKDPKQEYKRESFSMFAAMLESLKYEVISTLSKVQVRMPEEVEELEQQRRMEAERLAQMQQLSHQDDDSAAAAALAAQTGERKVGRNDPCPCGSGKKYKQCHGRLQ
Chain of Sialic acid-binding Ig-like lectin 9 (Homo sapiens) (Q9Y336 whole entry): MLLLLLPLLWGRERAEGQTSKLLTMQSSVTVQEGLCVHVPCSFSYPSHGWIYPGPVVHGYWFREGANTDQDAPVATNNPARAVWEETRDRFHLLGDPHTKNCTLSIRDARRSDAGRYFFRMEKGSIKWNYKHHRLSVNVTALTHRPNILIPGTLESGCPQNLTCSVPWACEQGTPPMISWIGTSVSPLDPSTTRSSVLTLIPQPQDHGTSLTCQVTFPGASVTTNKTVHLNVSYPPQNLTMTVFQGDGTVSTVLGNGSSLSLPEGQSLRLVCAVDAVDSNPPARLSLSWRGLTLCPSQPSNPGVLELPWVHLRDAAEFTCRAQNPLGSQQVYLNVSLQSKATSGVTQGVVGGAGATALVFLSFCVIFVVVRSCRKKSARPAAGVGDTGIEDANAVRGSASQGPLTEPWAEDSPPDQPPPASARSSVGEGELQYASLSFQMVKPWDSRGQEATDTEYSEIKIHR

SMILES | Percent Effect [1] [%] | Percent Effect [2] [%] | Percent Effect [3] [%] | Percent Effect [4] [%] | Percent Effect (Trypanosoma cruzi) [%] | Percent Effect [5] [%] | Percent Effect [6] [%] | Percent Effect (Homo sapiens) [%] | Percent Effect [7] [%] | Percent Effect [8] [%] | Percent Effect [9] [%]
CCSCCNC(=O)C(c1cccc(C)c1)N(C)C (stereo not given) | 0.71 | 16.2 | 4.54 | 18.5 | 4.83 | 1.43 | 12.1 | 20.1 | 6.88 | 17.1 | -11.3
Cc1nn(C)c(N2CCOCC2)c1CNC(C)c1ccco1 (stereo not given) | -4.24 | 20.8 | 131 | 26.4 | 6.32 | 2.21 | 13.9 | -7.48 | 3.16 | 20.5 | -8.31
CC(=O)N(C)c1nc(CN2CCOC(Cn3cc(C)cn3)C2)cs1 (stereo not given) | -1.65 | 28.6 | -5.25 | -17.3 | 3.82 | -6.95 | 17.4 | 16.8 | 8.57 | 30.6 | -22.3
CCN1CC(C(=O)NC(C)(C)CNC(=O)OC(C)(C)C)CC1=O (stereo not given) | -5.66 | 8.11 | -1.21 | 20.7 | -1.66 | 4.22 | 7.47 | -16.6 | 4.3 | 8.64 | -4.86
COCCCN(CCOC)C(=O)Nc1ccc(C)cc1C | -4.88 | -7.89 | -30.8 | -2.12 | -2.63 | 3.55 | 2.01 | -18.5 | -2.13 | -2.6 | 6.01
